Screening data from PubChem.
KDM5B inhibitor: Primary screen for KDM5B Histone Demethylases FDH-coupled qHTS. Lysine-specific demethylase 5B (Homo sapiens), Q9UGL1. KDM5B demethylase, FDH-coupled NADH fluorescence (FDH is formaldehyde dehydrogenase). Potency, µM (doses to about 57.7 µM), usual class: inhibitors. actives 2.6% (n = 220,000); active means well fitted inhibition curve with a large enough effect; further: 0% is about no effect; nearly all actives have a fitted effect of over 70% in size
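Compound dilutions met 200 nM (final) KDM5BΔAP for 10 min at room temperature before substrate addition. The substrate mix held 12.5 µM H3K4me3 with cofactors 25 µM α-ketoglutarate and 50 µM Fe²⁺. NADH signal gain over 30 min defined activity.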
An asterisk follows results filed as active; i = inactive. The entries come from a sample that favours hits as a whole. Potency means the concentration at half of the fitted maximal effect.

SMILES	KDM5B inhibitor
O=C1Nc2ccc(-c3ccc(Cl)cc3)cc2C(=O)N2CC[C@H](NS(=O)(=O)c3cccs3)C[C@@H]12	i
COc1ccc(-c2[nH]nc3ncc(-c4ccccc4O)nc23)cc1F	i
CN1CCC([C@@H]2CN(S(=O)(=O)c3cccc(C#N)c3)C[C@H]2C(N)=O)CC1	i
CCc1nc2c(c(-c3ccc(Cl)cc3)n1)CCN(CC1CC1)CC2	28µM*
Cc1nn2c(c1-c1ccccc1OCc1ccccc1)N(CC1CC1)CCC2	35µM*
Cn1ncc2c(C(=O)N3CCC(C#N)CC3)cc(-c3cc(Cl)cc(Cl)c3)nc21	i
CNC(=O)CSc1nc2c(c(C(F)(F)F)c1C#N)CCCC2	i
COc1ccccc1N1CCN(C(=O)COCC(=O)NCc2ccccc2)CC1	i
Cn1cc(C(=O)N2CCN(S(=O)(=O)c3ccc(Br)cc3)CC2)c2ccccc21	i
CN1C[C@H](O)C[C@H]1c1nnc2n1CCN(C(=O)c1ccoc1)CC2	i
O=C(CN1CCN(c2ccc(C(F)(F)F)cn2)CC1)NC1CC1	i
COc1cccc(-c2cn3c(n2)N(C(=O)Cc2ccsc2)CCC3)c1	i
Cn1ncc(N2CCC(NC(=O)C3CCC3)CC2)cc1=O	i
O=C(c1ccccc1O)N1CCN(S(=O)(=O)c2ccc3ccccc3c2)CC1	i
COc1cccc(CCC(=O)N2CCC(OCC3CC3)C2)c1 (stereo not given)	i
Cn1nnnc1C1CCCN(C(=O)C2CC2)C1 (stereo not given)	i
Cc1ccccc1C(=O)Nc1ccc(Cl)c(C(F)(F)F)c1	i
CC(=O)N1CCN([C@H]2[C@@H]3OC[C@@H](O3)[C@@H](NCc3ccc4c(c3)OCO4)[C@@H]2O)CC1	i
Cn1nccc1-c1nccc2c(=O)cc(N3CCOCC3)oc12	35µM*
CSc1ccc(/C=C/c2nc(N)nc(-c3ccccc3O)n2)cc1	i
COc1ccc(-c2cc(N3CCC(NC(=O)COc4cccc(C)c4)CC3)n[nH]2)cc1	i
CCOc1ccc(CC(=O)N[C@@H]2CN(c3ccncn3)C[C@H]2CN(C)C)cc1	i
COc1cc(OC)cc(C(=O)Nc2ccc(Sc3c(C)c(C)nc4ncnn34)cc2)c1	i
CN(C)Cc1nnc(C2CC(Nc3cncc(C(=O)N(C)C)n3)C2)n1C (stereo not given)	28µM*
O=C(c1cncc(Br)c1)N1CCCC(Cc2nc(C3CCOCC3)no2)C1 (stereo not given)	32µM*
SMILES	KDM5B inhibitor
O=C(Cc1ccc2c(c1)CCCC2)N1CCC(NS(=O)(=O)c2ccccc2)CC1	i
CC(C)CN(Cc1cccnc1)C1CN(C(=O)Nc2ccccc2F)C1	i
Cc1cc(C(=O)NC2CCCCC2)c2cccc(C)c2n1	i
O=C(NC1CCCCC1)C1CCCc2ccccc21 (stereo not given)	i
O=C(Nc1ccc(Oc2ccccc2)cc1)N[C@H]1CO[C@H]2[C@@H]1OC[C@@H]2Nc1nccc(-c2ccc(-c3ccccc3)cc2)n1	i
COc1ccc(Cl)cc1-c1ccc2c(c1)C(=O)N1CCN(C(=O)c3ccccc3)C[C@@H]1C(=O)N2	22µM*
CCN(CC)CCCN(C)C(=O)Cn1nc(Cc2ccncc2)c2ccccc2c1=O	i
C1=C(c2cc(-c3cccc4cn[nH]c34)cn3cncc23)CCOC1	32µM*
CCn1ccnc1CN(C)C(=O)c1cc(COc2ccc3c(c2)OCO3)[nH]n1	i
O=C(Cc1cccc(Cl)c1)N1CCCN(c2nc3ncccc3o2)CC1	i
O=C(Cc1cccc(Cl)c1)NCc1ccnc2[nH]ccc12	i
COc1ccc(-c2noc(C(=O)NC3CC3)c2[C@H](C)O)cc1	i
CC(C)CCNC(=O)NC(=O)COC(=O)Cc1c[nH]c2ccccc12	i
CC(C)(C)c1ccc(NC(=O)CN2CCC(N3CCCC3)C2)cc1 (stereo not given)	i
NC(=O)c1cc2c(nc1N1CCC3(CCCN(CC4CCC4)C3)C1)CCC2 (stereo not given)	25µM*
COc1ccc(-c2noc(-c3nc(Cc4ccccc4)no3)n2)cc1OC	28µM*
O=C(c1cn2c(n1)CN([S+](=O)([O-])c1cccc(C(F)(F)F)c1)CC2)N1CCOCC1	i
COc1ccccc1-c1ncc2c(n1)OCCN(Cc1ccc(F)cc1F)C2=O	35µM*
COc1ccccc1CC(=O)Nc1cccc(C(=O)NC(C)(C)C)c1	i
CCCN1CCc2[nH]cnc2C12CCN(C(=O)C1COc3ccccc3O1)CC2 (stereo not given)	i
COc1ccc(CCNC(=O)c2c(C)noc2-c2cc(OC)cc(OC)c2)cc1	i
CS(=O)(=O)NC[C@H]1O[C@@H](CC(=O)N2CCN(c3ccccn3)CC2)[C@H](O)[C@@H]1O	35µM*
CNC(=O)C(C)SCc1ccc(Br)cc1 (stereo not given)	i
COc1cccc([S+](=O)([O-])N2CCC3(C2)N=C(c2cccnc2)C(=O)N3)c1 (stereo not given)	28µM*
CCCCN1CCN(C(=O)CCc2cc3ccc(C)cc3[nH]c2=O)CC1	i
Cc1nc2ccccc2nc1SCC(=O)NC(C)c1cccc2ccccc12 (stereo not given)	i
CC(=O)Nc1cccc(-c2cc(C(=O)NCc3c(C)cc(C)[nH]c3=O)c3c(c2)N(C(C)C)CCO3)c1	28µM*
CCOC(=O)c1cnc2ccc(OC)cc2c1Nc1cccc(Cl)c1	i
